Sampled rows, rich in hits. Any-hit rate of the full collection: about 17%.
HepG2 viability: kills HepG2 cells in TGF-b inhibitor counter-screen; HepG2 CAGA-GFP viability, ATP luminescence, 18 h; Potency, µM (series often up to 46.1 µM), for inactives: top-dose activity change, negative = cytotoxicity, hits mostly cytotoxic; hit rate 0.76% among 410,000; AID 588856
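HepG2 CAGA-GFP cells (1000/well, DMEM with 1% FBS) received compound, then TGF-beta at 500 pg/mL final, and were incubated 18 hours at 37 degrees C. Viability was read by CellTiter-Glo luminescence. Media-only wells were set as complete cell-killing and DMSO as no toxicity.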
HT1080 IDH1KD tx: toxicity to HT-1080 IDH1 knockdown cells (counter line) | HT-1080 IDH1 knockdown viability, ATP luminescence, 48 h | Potency, µM (highest dose often 46.1 µM), inactives show at the top dose activity, negative = toxicity, hits mostly cytotoxic | hit rate 2% among 360,000;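 note: 0% = DMSO wells and -100% = cell-free medium wells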
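Luminescent ATP read-out (CellTiter-Glo, 10 min at room temperature) after 48 h compound exposure at 37 °C gave viability of IDH1-knockdown HT-1080 cells. Activity was normalised to DMSO and cell-free wells, then fitted as concentration-response curves.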
TDP1 cell CPT: DT40-hTDP1 cell growth loss with CPT | Potency, µM (series often up to 46.2 µM), inactives show at the highest dose activity change, negative = growth inhibition, usual class: inhibitors | hit rate 12% among 420,000 | chicken DT40 Tdp1-/-;hTDP1 cells + 20 nM CPT, ATP luminescence, 48 h; note: % is set by controls: 0 for no effect and ±100 for the full control effect; nearly all actives have a fitted effect of over 55% in size
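Chicken DT40 Tdp1-/- cells complemented with human TDP1, 400 cells/well, exposed to compounds plus 20 nM camptothecin for at least 48 h at 37 C; viability read as ATP content by CellTiter-Glo luminescence.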
DT40 TDP1 no CPT: qHTS for Inhibitors of human tyrosyl-DNA phosphodiesterase 1 (TDP1): qHTS in cells in absence of CPT; DT40 Tdp1-/- hTDP1 cells, no CPT, ATP luminescence, 48 h; Potency, µM (top dose mostly 46.2 µM), without a hit: at the top dose activity change, negative = growth inhibition, most hits filed as inhibitors; hit rate 15% among 420,000; note: % is set by controls: 0 for no effect and ±100 for the full control effect; nearly all actives have a fitted effect of over 55% in size
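Stably hTDP1-transfected Tdp1-null chicken DT40 cells were treated with library compounds minus camptothecin and grown for at least 48 hr at 37 °C, after which cellular ATP was quantified by luminescence.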
HT1080-NT tox: kills 2HG-producing HT-1080-NT fibrosarcoma cells; HT-1080-NT fibrosarcoma viability, CellTiter-Glo ATP luminescence, 48 h; Potency, µM (titrated, usually from 46.1 µM), for the others: at the highest dose activity, negative = less viability, hits mostly cytotoxic; hit rate 1.6% among 360,000;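 note: NT is the 2HG producing partner of a matched IDH1 knockdown line; 0% = DMSO-treated cells and -100% = media-only wells without cells; nearly all actives have a fitted effect of over 55% in size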
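HT-1080-NT fibrosarcoma cells (2HG-overproducing), 750 cells/well in RPMI with 5% FBS, dosed after 2 h and incubated 48 h at 37C. CellTiter-Glo luminescence normalized to DMSO and no-cell wells; concentration-response curves fitted and classed.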
TGFb inhibitor: TGF-b pathway inhibition. HepG2 CAGA-GFP TGF-b/SMAD3 reporter, GFP fluorescence, 18 h; TGF-beta stimulated, 500 pg/mL final. Potency, µM (titrated, usually from 46.1 µM), without a hit: at the top dose activity, negative = inhibition, actives largely listed as inhibitors. hit rate 1.2% among 410,000; note: % is set by controls: 0 for no effect and ±100 for the full control effect; nearly all actives have a fitted effect of over 65% in size
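Inhibition was scored as loss of TGF-beta-induced (500 pg/mL final, 18 hours, 37 degrees C) GFP in HEPG2 cells carrying a CAGA-GFP reporter, in DMEM with 1% FBS. Well GFP was summed per cell; Activity was normalised to unstimulated and stimulated DMSO wells, then concentration-response fitting.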
* hit, by the source's call; ? = inconclusive; . = not tested or not shown; ! = repeats disagree; [ ] = another dose, or the depositor's remark. Calls come from the whole dose curve; as a rule, active = well fitted curve in the direction sought with a large enough effect; inconclusive = small, poorly fitted or top-dose-only effect, or another doubt; inactive = no such curve, though single readings can be large; an effect the other way counts as inactive or inconclusive. Potency is the fitted concentration of half-maximal effect.

SMILES | HepG2 viability | HT1080 IDH1KD tx | TDP1 cell CPT | DT40 TDP1 no CPT | HT1080-NT tox | TGFb inhibitor
O=C(NCC1CCCO1)Nc1ccc2c(c1)OCO2 (stereo not drawn) | 3% | 2% | 0% | 20% | 7% | 1%
CSCCC(NS(=O)(=O)c1c(Cl)cccc1Cl)C(=O)O (stereo not drawn) | 3% | 20% | 10% | 10% | 3% | 0%
O=C(CC(SCCO)c1ccc([N+](=O)[O-])cc1)c1ccco1 (stereo not drawn) | -55% | -4% | -93% | 15µM* | 0% | ?
CCn1ncc(/C=C/C(=O)Nc2c(C)nn(Cc3ccc(Cl)cc3Cl)c2C)c1C | -10% | ? | 15µM* | 15µM* | ? | -10%
Cc1ccc(NC(=O)Cn2c(=O)oc3ccccc32)c(C)c1 | 3% | -2% | 0% | 13µM* | 20% | -1%
O=C(NCCN1CCOCC1)C1CCN(c2ncnc3c2sc2cccc(F)c23)CC1 | -11% | 7% | 12µM* | 21µM* | 2% | -6%
O=C(COc1ccc(Cl)cc1)Nc1cccc(S(=O)(=O)NC2=NCCCCC2)c1 | 0% | 1% | ? | ? | 5% | 0%
Cc1ccc(-c2onc(C)c2C)cc1S(=O)(=O)NCc1ccco1 | -15% | . | 23µM* | ? | . | 0%
Cc1ccc(OCCn2nnc3sc4c(c3c2=O)CCC(C(C)(C)C)C4)cc1 (stereo not drawn) | 4% | . | -23% | -20% | . | 1%
Cc1cc(C)n(-c2ccc(C(=O)Nc3ccc(S(=O)(=O)NCc4ccco4)cc3)cc2)n1 | -22% | ? | 18µM* | 18µM* | -22% | ?
Cc1noc(C)c1CSc1nc2ccccc2c(=O)n1-c1ccc(F)cc1F | -9% | 16µM* | 8.2µM* | 7.3µM* | ? | 6%
COc1cnc(-c2ccccc2)nc1OC | -12% | 3% | 3% | -9% | -6% | 2%
NS(=O)(=O)c1ccc(NC(=O)/C=C/c2ccccc2[N+](=O)[O-])cc1 | 4% | 2% | 4% | -17% | 3% | 3%
CCSc1nnc(NC(=O)CSc2nc3c(c(=O)n2CCOC)SC(C)C3)s1 (stereo not drawn) | -38% | -8% | 16µM* | 23µM* | -5% | -27%
Cc1ccc(C(=O)NC(=S)Nc2cccc3c(C)cc(C)nc23)cc1 | -19% | -21% | ? | 21µM* | -20% | -13%
Cc1cc(C)c(C)c(S(=O)(=O)Nc2ccccc2N2CCOCC2)c1C | -10% | 0% | -16% | -8% | 0% | -23%
COc1cc(OC)cc(-c2oc3cccnc3c2C#CCCO)c1 | -15% | -2% | ? | ? | -2% | -15%
CC(C)(C)c1ccc(C2C(C(=O)c3ccco3)=C(O)C(=O)N2CC2CCCO2)cc1 (stereo not drawn) | 11% | 0% | ? | 18µM* | 10% | -3%
CCC(NC(=O)CCc1c(C)c2cc3c(-c4ccccc4)coc3cc2oc1=O)C(=O)O (stereo not drawn) | 4% | 8% | -10% | 17% | 11% | 1%
COc1ccc(-c2nn3c(-c4cc(-c5ccccc5)n[nH]4)nnc3s2)cc1OC | -1% | . | 2.8µM* | 4.5µM* | . | 6%
O=C1CCN(c2ccccc2)N1 | 1% | -1% | 29µM* | -50% | 0% | 0%
CCCc1ccc(S(=O)(=O)N(C)S(=O)(=O)c2ccc(F)cc2)cc1 | -9% | 2% | -20% | 0% | 16% | -7%
CC(C)Cc1nc2cc(NS(=O)(=O)N(C)C)cc(C(=O)N3CCSCC3)c2n1C | . | . | -3%[9.04 µM] | 2% | . | .
COc1ccc(C)cc1NC(=O)c1cc2c(=O)n3cccc(C)c3nc2s1 | -14% | . | 2% | -3% | . | -6%
COc1ccc(CNC(=O)C2CCC(=O)N(CCCN3CCCC3=O)C2)c(OC)c1 (stereo not drawn) | 8% | 16% | -3% | 21% | 12% | -4%
SMILES | HepG2 viability | HT1080 IDH1KD tx | TDP1 cell CPT | DT40 TDP1 no CPT | HT1080-NT tox | TGFb inhibitor
COc1cccc(-c2nccc(-n3ccnc3)n2)c1 | . | . | 9% | ? | . | .
COCCNC(=O)CSc1nc2cc3c(cc2c(=O)n1Cc1ccco1)OCO3 | -19% | 3% | -27% | -19% | 6% | -16%
CC(=O)Nc1cccc(-c2nc3ccccc3[nH]2)c1 | 0% | 12% | 8% | 2% | 18% | ?
Cc1cccc(NC(=O)c2oc3ccc(S(=O)(=O)N4CCC5(CC4)OCCO5)cc3c2C)c1C | -15% | . | 16µM* | 18µM* | . | -16%
Cc1nn(C(C)C(=O)NC2CCC(C)CC2)c(=O)c2cc3sccc3n12 (stereo not drawn) | -2% | . | 15µM* | ? | . | 4%
CC1(c2ccccc2)NC(=O)N(CC(=O)Nc2nnc(C3CC3)s2)C1=O (stereo not drawn) | -17% | -2% | 2% | 0% | -2% | 0%
Cc1ccc(CNC(=O)c2ccc(OCC(C)C)cc2)n1C | 1% | -4% | -19% | -12% | 0% | 0%
CCC(C)(C)NC(=O)C(c1ccc(OC)cc1)N(C(=O)CCC(=O)Nc1cc(C)on1)c1ccccc1F (stereo not drawn) | -2% | -15% | -5% | -27% | -19% | -16%
CN1CCN(c2nc3c(c(=O)n(C)c(=O)n3C)n2Cc2ccccc2F)CC1 | -17% | 1% | 3% | -6% | 3% | 6%
COc1ccc(CCNC(=O)CC(c2ccccc2)c2cccc(C)c2O)cc1OC (stereo not drawn) | -19% | -23% | 12µM* | 9.2µM* | -22% | ?
O=C(c1ccc2c(c1)N(Cc1cccc(Cl)c1)C(=O)c1ccccc1S2(=O)=O)N1CCC(Cc2ccccc2)CC1 | -37% | . | 4.1µM* | 4.1µM* | . | -20%
COc1ccccc1CNC(=O)CCNS(=O)(=O)c1ccc2c(c1)oc(=O)n2C | -9% | 10% | -6% | -1% | -1% | 1%
Cc1ccc(-c2nc(CS(=O)(=O)CC(=O)N3CCN(c4ccccc4)CC3)c(C)o2)cc1 | -29% | . | ? | 23µM* | . | 11µM*
